Sampled rows, rich in hits. Any-hit rate of the full collection: about 4.7%.
TRHR ag = activates the human TRH receptor | P34981 | TRHR cells, calcium flux fluo-8, FDSS agonist mode | hit rate 0.18% among 360,000 | activation, % at 2 µM; also: 0% is about no effect
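TRHR-expressing cells, plated overnight in medium with 10% serum, were loaded with fluo-8 calcium dye at room temperature. After a 10 s baseline, library compound was pin-added and calcium release was recorded kinetically (ex 480/em 530) as agonist response.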
D1 ag = human D1 receptor agonism; P21728; AID 504660; activation, % at 2 µM; hit rate 1% among 360,000; HEK293 T-REx D1 cells, calcium flux, agonist mode; also: 0% is about no effect
Target sequence (P21728 whole entry, looked up): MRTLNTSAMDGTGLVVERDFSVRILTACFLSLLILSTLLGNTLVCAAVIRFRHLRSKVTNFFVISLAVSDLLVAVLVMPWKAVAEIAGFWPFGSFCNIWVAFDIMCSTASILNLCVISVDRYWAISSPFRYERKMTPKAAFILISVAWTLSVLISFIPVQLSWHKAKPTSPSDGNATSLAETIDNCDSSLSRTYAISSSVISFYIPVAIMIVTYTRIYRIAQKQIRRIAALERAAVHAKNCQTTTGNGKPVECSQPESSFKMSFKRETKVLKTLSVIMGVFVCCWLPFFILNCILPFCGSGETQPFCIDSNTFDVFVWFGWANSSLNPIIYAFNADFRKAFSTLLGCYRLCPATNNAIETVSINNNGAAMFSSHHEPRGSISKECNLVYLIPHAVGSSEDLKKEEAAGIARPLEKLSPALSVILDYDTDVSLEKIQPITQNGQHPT
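Agonism was scored from calcium flux recorded over 180 s (1 read/s) after pintool compound addition, following a 10-cycle baseline. Cells were inducible force-coupled HEK293 TREx D1, plated overnight at 30 C and loaded with no-wash calcium dye.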
D1 potentiator = enhances dopamine response at the human D1 receptor; HEK293 TREx D1 cells, calcium flux, dopamine EC20 potentiation; potentiation, % at 10 µM; hit rate 0.036% among 360,000; AID 504651; in the data active = potentiation above about 30%; also: 0% is about no effect
D1 antag = antagonists of human D1 dopamine receptor | hit rate 3.2% among 360,000 | activity change, negative = inhibition, % at 10 µM | HEK293 TREx D1 cells, calcium flux, dopamine EC80; hits give low values | P21728; in the data active = activity change below about -30%; also: % is scaled to controls: 0 for no effect and ±100 for the full control effect
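Inducible Hek293 Trex D1 cells (tetracycline, overnight, 30 C). Calcium dye 30–90 min RT. Antagonist mode: EC80 dopamine added after 180 s compound read.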
TRHR enhancer = allosteric enhancers of human TRH receptor | P34981 | TRHR cells, fluo-8 calcium fluorescence, EC20 TRH enhancement | enhancement, % at 2 µM | hit rate 0.66% among 360,000; in the data active = enhancement above about 30%; also: 0% is about no effect
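Enhancer read-out: after compound pinning and an initial kinetic agonist-mode read, an EC20 of TRH (10 nM final) was injected and fluo-8 calcium signal (Ex 480/Em 530) followed at 1 s/cycle for 100 cycles in TRHR-expressing cells.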
* hit, by the source's call. Rule as the data show it, unless noted: active = activation above about 30%; inactive = the rest.

For COc1ccccc1C(=O)Nc1cc(Cl)ccc1O the results were TRHR ag 1.3, D1 ag 1.5, D1 potentiator -2.6, D1 antag -22.0 and TRHR enhancer -9.7.
Cc1nn(C)cc1CNC(=O)C1C2CCC(O2)C1C(=O)O (stereo unspecified) was read as TRHR ag 0.7, D1 ag 2.2, D1 potentiator -5.2, D1 antag 3.7 and TRHR enhancer 4.8.
Screening CCOc1c(Cl)cc(CNc2ccc(N3CCCC3)cc2)cc1OC returned TRHR ag -1.1, D1 ag 0.7, D1 potentiator 6.0, D1 antag 5.5 and TRHR enhancer 3.5.
Screening C=CCN1CC(C(=O)N2CCC(Cc3ccc(Cl)cc3)(C(=O)OCC)CC2)CC1=O (stereo unspecified) returned TRHR ag 0.2, D1 ag 1.5, D1 potentiator -1.9, D1 antag -31.8* and TRHR enhancer 30.3*.
CCOC(=O)c1cc2c(n(-c3ccc(Cl)cc3)c1=O)CCCC2=O was read as TRHR ag -0.5, D1 ag -1.9, D1 potentiator -9.2, D1 antag -30.4* and TRHR enhancer 10.2.
For CC1=NN(c2ccccc2)C(=O)/C1=C\C=C1/N(C)c2ccccc2C1(C)C the results were TRHR ag 11.5, D1 ag 68.0*, D1 potentiator -3.0, D1 antag -18.8 and TRHR enhancer -12.5.
COc1ccc(C)cc1NC(=O)CCN1CC(C)OC(C)C1 (stereo unspecified) was read as TRHR ag 0.1, D1 ag 0.7, D1 potentiator -3.0, D1 antag -30.3* and TRHR enhancer -3.1.
`CCN1CCN(C(=O)Nc2cc(Cl)ccc2OC)CC1` gave TRHR ag 0.2, D1 ag 1.7, D1 potentiator -1.5, D1 antag -0.5 and TRHR enhancer 0.0.
COc1ccc(NC(=O)COc2ccc(C)nc2[N+](=O)[O-])cc1S(N)(=O)=O was read as TRHR ag 1.2, D1 ag 0.3, D1 potentiator -0.6, D1 antag -39.5* and TRHR enhancer 0.8.
`Cc1noc(C)c1S(=O)(=O)Nc1ccc(C(=O)Nc2ccc(Br)cc2)cc1` gave TRHR ag -1.7, D1 ag 1.2, D1 potentiator -2.9, D1 antag -8.5 and TRHR enhancer 10.8.
Screening CCOc1ccc(C2NC(=O)c3ccccc3O2)cc1OCC (stereo unspecified) returned TRHR ag 1.0, D1 ag 9.0, D1 potentiator -3.0, D1 antag 3.5 and TRHR enhancer 6.4.
Screening O=C(CSc1nc2ccccc2s1)N1c2ccccc2Sc2ccc(Cl)cc21 returned TRHR ag 0.7, D1 ag 2.0, D1 potentiator -9.6, D1 antag -48.9* and TRHR enhancer -2.4.
`COc1cccc(-n2c(=O)c3c(C)c(C(=O)N(C)C)sc3n(CC(=O)NCC3CCCO3)c2=O)c1` (stereo unspecified) gave TRHR ag 0.0, D1 ag 1.7, D1 potentiator -15.1, D1 antag -30.4* and TRHR enhancer -3.8.
Screening CC(Oc1ccc(F)cc1)C(=O)Nc1nc(-c2ccc(F)cc2)ns1 (stereo unspecified) returned TRHR ag 1.8, D1 ag 17.9, D1 potentiator -0.6, D1 antag -21.4 and TRHR enhancer -8.6.
Cc1ccc(-n2ncc3c(NCCCN4CCOCC4)ncnc32)cc1Cl was read as TRHR ag -0.1, D1 ag 7.2, D1 potentiator -3.8, D1 antag -23.7 and TRHR enhancer 2.9.
Screening CCS(=O)(=O)N1CCC(c2nc3ccccc3[nH]2)CC1 returned TRHR ag 0.0, D1 ag 0.7, D1 potentiator -8.4, D1 antag 8.0 and TRHR enhancer -7.9.
`CCOc1ccc(NC(=O)CSC2=Nc3ccccc3C3=NC(Cc4ccccc4)C(=O)N23)cc1` (stereo unspecified) gave TRHR ag 0.0, D1 ag -0.5, D1 potentiator -1.2, D1 antag 7.6 and TRHR enhancer -4.0.
`COc1cccc(NC(=O)c2cc3c(=O)n(C)c4ccccc4c3n2C)c1` gave TRHR ag 0.1, D1 ag 0.9, D1 potentiator -7.3, D1 antag -2.6 and TRHR enhancer 3.9.
For COc1cc(-c2noc(C)c2-c2ccc(N(C)C)nc2)cc(OC)c1OC the results were TRHR ag 17.0, D1 ag 88.9*, D1 potentiator 0.4, D1 antag -59.0* and TRHR enhancer -2.5.
For CC(Oc1ccc(Br)cc1)C(=O)Nc1ccc(S(=O)(=O)N(C)C2CCN(C)CC2)cc1 (stereo unspecified) the results were TRHR ag 13.3, D1 ag 126.2*, D1 potentiator 12.9, D1 antag -52.2* and TRHR enhancer -14.4.
For CCOC(=O)c1cccc(NC(=O)CC2C(=O)N(c3ccc(OC)cc3)C(=O)N2C2CCCC2)c1 (stereo unspecified) the results were TRHR ag -0.5, D1 ag 7.0, D1 potentiator -3.5, D1 antag -35.3* and TRHR enhancer 4.9.
For O=C(CSc1nc(=O)[nH]c2c1CCCC2)NCc1ccccc1Cl the results were TRHR ag -0.4, D1 ag 15.0, D1 potentiator 0.5 and TRHR enhancer 4.4.
`COc1ccccc1NC(=O)Cn1c(=O)oc2cc(S(=O)(=O)NCc3ccccc3)ccc21` gave TRHR ag -0.5, D1 ag 3.2, D1 potentiator 0.1, D1 antag 6.8 and TRHR enhancer -3.9.
For Clc1ccc(-n2ncc3c(NCc4ccco4)ncnc32)cc1 the results were TRHR ag 0.6, D1 ag 0.5, D1 potentiator -2.9, D1 antag -44.4* and TRHR enhancer 6.9.
For C=CCc1cc(Cl)ccc1OCCNCCOC the results were TRHR ag -0.4, D1 ag 19.0, D1 potentiator -5.3, D1 antag -8.2 and TRHR enhancer -12.1.
COC(=O)c1scc(C)c1NC(=O)Nc1ccccc1 was read as TRHR ag -0.1, D1 ag 1.4, D1 potentiator 4.5, D1 antag 3.4 and TRHR enhancer 2.6.
For Cc1ccc(-n2c(SCCC(C)C)nc3sc4c(c3c2=O)CC(C)(C)OC4)cc1 the results were TRHR ag 3.0, D1 ag -1.2, D1 potentiator 0.2, D1 antag -1.0 and TRHR enhancer -0.3.
`CCCCCCn1c(SCC(=O)OC)nc2c1c(=O)[nH]c(=O)n2C` gave TRHR ag 0.1, D1 ag 0.3, D1 potentiator 36.8*, D1 antag -1.1 and TRHR enhancer -5.2.
CCc1ccc(CN(Cc2ccco2)C(=O)c2cc(-c3ccc(Cl)cc3)on2)cc1 was read as TRHR ag 3.7, D1 ag 22.4, D1 potentiator -0.4, D1 antag -1.6 and TRHR enhancer -0.7.
Screening O=C(CSc1nc2c(oc3ccccc32)c(=O)n1Cc1ccco1)Nc1ccccc1Cl returned TRHR ag 0.2, D1 ag 0.0, D1 potentiator 8.4, D1 antag -7.4 and TRHR enhancer 0.7.

High-throughput results as filed in PubChem.
